{
  "source": "the supplement of paper PMC7366291",
  "conditions_in_all_cases": "25 µM; exposure: 24-48 hpf",
  "key": {"[1]": {"tested_on": "Danio rerio Tg(wt1b:EGFP) embryo, pronephros", "experiment": "glomerular separation, fold change vs DMSO control; higher = glomeruli further apart (abnormal)", "procedure,_shortened": "(§1)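 Every feature is expressed as a fold change relative to the averaged DMSO-treated embryos of the same day. The exposure ran from 24 to 48 hpf at 28.5°C, with dechorionated Tg(wt1b:EGFP) zebrafish embryos in HEPES-buffered E3 containing 0.003% PTU, 0.5% DMSO and 25 μM compound. Dorsal pronephros images taken in agarose-filled 96-well plates were reduced to maximum projections, on which 16 reference points were set by hand in Fiji for a macro to compute distances and angles. Values more than 2 SD from the feature mean were not used.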"}, "[2]": {"tested_on": "Danio rerio Tg(wt1b:EGFP) embryo, pronephros", "experiment": "glomerular width (mean of left and right), fold change vs DMSO control; higher = wider glomerulus", "procedure,_shortened": "as §1"}, "[3]": {"tested_on": "Danio rerio Tg(wt1b:EGFP) embryo, pronephros", "experiment": "fraction of imaged embryos annotated as normal kidney; higher = less nephrotoxic; extreme values may be limits of the assay", "procedure,_shortened": "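The read-out is the proportion of embryos in each treatment manually annotated as normal-kidney. Exposure ran from 24 to 48 hpf at 28.5°C in 12-well plates, using dechorionated Tg(wt1b:EGFP) zebrafish embryos in 5 mM HEPES-buffered E3 with 0.003% PTU, 0.5% DMSO and 25 μM compound. For imaging, larvae were anaesthetised with tricaine, positioned dorsally in agarose-filled 96-well plates and captured by widefield fluorescence (470 nm, 10 z-slices), with scoring done on maximum projections.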"}, "[4]": {"tested_on": "Danio rerio Tg(wt1b:EGFP) embryo, pronephros", "experiment": "pronephric angle neck segment to proximal convoluted tubule (mean of left and right), fold change vs DMSO control; higher = larger pronephric angle", "procedure,_shortened": "as §1"}},
  "note": "Counter-ions that a name gives are not always drawn. ± gives the standard deviation or the standard deviation of the averaged measurements.",
  "data": [
    {"smiles": "C[C@H](Cc1cc2c(c(C(N)=O)c1)N(CCCO)CC2)NCCOc1ccccc1OCC(F)(F)F", "note": "[Silodosin]", "values": [
      {"measurement": "glomerular separation", "setting": "[1]", "result": "0.726 ± 0.14"},
      {"measurement": "glomerular width", "setting": "[2]", "result": "0.985 ± 0.067"},
      {"measurement": "fraction of imaged embryos annotated as normal kidney", "setting": "[3]", "result": 0.917},
      {"measurement": "pronephric angle neck segment", "setting": "[4]", "result": "0.992 ± 0.028"}
    ]},
    {"smiles": "CCOC(=O)C1=C(C)NC(C)=C(C(=O)OC)C1c1cccc(Cl)c1Cl", "note": "(centres undefined) [Felodipine]", "values": [
      {"measurement": "glomerular separation", "setting": "[1]", "result": "5.36 ± 2.5"},
      {"measurement": "glomerular width", "setting": "[2]", "result": "0.634 ± 0.029"},
      {"measurement": "fraction of imaged embryos annotated as normal kidney", "setting": "[3]", "result": 0},
      {"measurement": "pronephric angle neck segment", "setting": "[4]", "result": "1.44 ± 0.022"}
    ]},
    {"smiles": "COc1ccc2cc(CCC(C)=O)ccc2c1", "note": "[Nabumetone]", "values": [
      {"measurement": "glomerular separation", "setting": "[1]", "result": "1.26 ± 0.44"},
      {"measurement": "glomerular width", "setting": "[2]", "result": "1 ± 0.011"},
      {"measurement": "fraction of imaged embryos annotated as normal kidney", "setting": "[3]", "result": 0.75},
      {"measurement": "pronephric angle neck segment", "setting": "[4]", "result": "1.06 ± 0.038"}
    ]},
    {"smiles": "CC(=O)Nc1nnc(S(N)(=O)=O)s1", "note": "[Acetazolamide]", "values": [
      {"measurement": "glomerular separation", "setting": "[1]", "result": "0.751 ± 0.2"},
      {"measurement": "glomerular width", "setting": "[2]", "result": "0.973 ± 0.029"},
      {"measurement": "fraction of imaged embryos annotated as normal kidney", "setting": "[3]", "result": 0.917},
      {"measurement": "pronephric angle neck segment", "setting": "[4]", "result": "0.9766 ± 0.0062"}
    ]},
    {"smiles": "COC(=O)[C@H](c1ccccc1Cl)N1CCc2sccc2C1", "note": "[Clopidogrel]", "values": [
      {"measurement": "glomerular separation", "setting": "[1]", "result": "1.06 ± 0.52"},
      {"measurement": "glomerular width", "setting": "[2]", "result": "0.893 ± 0.055"},
      {"measurement": "fraction of imaged embryos annotated as normal kidney", "setting": "[3]", "result": 0.833},
      {"measurement": "pronephric angle neck segment", "setting": "[4]", "result": "1.05 ± 0.054"}
    ]},
    {"smiles": "COc1ccc(C(=O)c2ccccc2)c(O)c1", "note": "[Oxybenzone]", "values": [
      {"measurement": "glomerular separation", "setting": "[1]", "result": "0.878 ± 0.34"},
      {"measurement": "glomerular width", "setting": "[2]", "result": "1.09 ± 0.026"},
      {"measurement": "fraction of imaged embryos annotated as normal kidney", "setting": "[3]", "result": 0.833},
      {"measurement": "pronephric angle neck segment", "setting": "[4]", "result": "1.03 ± 0.02"}
    ]},
    {"smiles": "Cc1cccc(C)c1NC(=O)CN1CCN(CCCC(c2ccc(F)cc2)c2ccc(F)cc2)CC1", "note": "[Lidoflazine]", "values": [
      {"measurement": "glomerular separation", "setting": "[1]", "result": "3 ± 1.2"},
      {"measurement": "glomerular width", "setting": "[2]", "result": "0.667 ± 0.014"},
      {"measurement": "fraction of imaged embryos annotated as normal kidney", "setting": "[3]", "result": 0.167},
      {"measurement": "pronephric angle neck segment", "setting": "[4]", "result": "0.988 ± 0.13"}
    ]},
    {"smiles": "C#CCN(C)Cc1ccccc1", "note": "[Pargyline hydrochloride]", "values": [
      {"measurement": "glomerular separation", "setting": "[1]", "result": "1.04 ± 0.29"},
      {"measurement": "glomerular width", "setting": "[2]", "result": "1.09 ± 0.052"},
      {"measurement": "fraction of imaged embryos annotated as normal kidney", "setting": "[3]", "result": 0.833},
      {"measurement": "pronephric angle neck segment", "setting": "[4]", "result": "0.95 ± 0.015"}
    ]},
    {"smiles": "CN1CCN2c3ccccc3Cc3ccccc3C2C1", "note": "(centres undefined) [Mianserine hydrochloride]", "values": [
      {"measurement": "glomerular separation", "setting": "[1]", "result": "1.3 ± 0.59"},
      {"measurement": "glomerular width", "setting": "[2]", "result": "0.983 ± 0.035"},
      {"measurement": "fraction of imaged embryos annotated as normal kidney", "setting": "[3]", "result": 0.833},
      {"measurement": "pronephric angle neck segment", "setting": "[4]", "result": "0.9786 ± 0.0076"}
    ]},
    {"smiles": "C[C@@H](O)[C@H]1C(=O)N2C(C(=O)O)=C(S[C@@H]3CN[C@H](C(=O)N(C)C)C3)[C@H](C)[C@H]12", "note": "[Meropenem]", "values": [
      {"measurement": "glomerular separation", "setting": "[1]", "result": "1.03 ± 0.35"},
      {"measurement": "glomerular width", "setting": "[2]", "result": "0.957 ± 0.021"},
      {"measurement": "fraction of imaged embryos annotated as normal kidney", "setting": "[3]", "result": 0.75},
      {"measurement": "pronephric angle neck segment", "setting": "[4]", "result": "1.0113 ± 1.4e-05"}
    ]},
    {"smiles": "CCCCC(O)c1ccccc1", "note": "(centres undefined) [Fenipentol]", "values": [
      {"measurement": "glomerular separation", "setting": "[1]", "result": "1.17 ± 0.29"},
      {"measurement": "glomerular width", "setting": "[2]", "result": "0.993 ± 0.03"},
      {"measurement": "fraction of imaged embryos annotated as normal kidney", "setting": "[3]", "result": 0.833},
      {"measurement": "pronephric angle neck segment", "setting": "[4]", "result": "0.967 ± 0.017"}
    ]}
  ]
}
